Measurements reported in ChEMBL document CHEMBL4513216, “Probing the Open Global Health Chemical Diversity Library for Multistage-Active Starting Points for Next-Generation Antimalarials” (ACS Infect Dis, 2020).
In all, about 69,000 compounds went through this assay and about 8,600 (12%) showed an effect of 50% or more. The list comes from a sample in which strong results are over-represented; it also holds similar structures and randomly drawn compounds.

Each molecule was assayed on Plasmodium berghei (assay: Screen against P. berghei liver stage (PbLuc), transformed with Luciferase, at 10uM). Conditions: tested at 10 uM.
Type: functional, HepG2

SMILES	INHIBITION [%]
Cc1nn(C)c(C)c1CC(=O)NCc1cccnc1OC1CCCC1	29.8
CN(CCc1ccccn1)C(=O)CCC1CCCN(c2ccncc2)C1 (configuration not stated)	26.8
Cn1cc(CN2CCCC3(CCN(Cc4cccnc4)C3=O)C2)cn1 (configuration not stated)	43.2
CC(C)C(=O)N1CCN(Cc2csc(-c3ncccn3)n2)CC1	41.8
CC(=O)N1CCN(C(=O)c2cnn(-c3ccccc3Cl)c2)CC1	56.1
O=C(CCn1ccnc1)N1CC[C@H](Oc2ccc(F)cc2)[C@@H](O)CC1	32.05
CC1=CC(C)(C)N(CN2C(=O)c3ccccc3C2=O)c2ccc(C)cc21	67.4
CC(NC(=O)N1CCN(c2nccs2)CC1)c1nncn1C (configuration not stated)	-15.5
CN(C)CCN1C[C@@H]2CN(C(=O)C3CCOC3)C[C@@H]2C1=O (some centres not stated)	12.7
CC(C)(C)SCCN1CC(=O)N2CC[C@@H](O)C[C@H]2C1=O	11.265
O=C(Cc1ccc(F)cc1F)NCC(=O)Nc1ccccn1	45
CC(C)(C)C(=O)N1CC[C@@H]2[C@H](CC1)N(S(C)(=O)=O)CCS2(=O)=O	37.1
CC(C)CN1Cc2c(C(=O)N(C)C)ncn2-c2ccccc2S1(=O)=O	5.69
CCc1sc(C(=O)N2CCC(Nc3ccc(C)nn3)CC2)cc1C	42
O=C(NC1CCN(c2ncccn2)CC1)c1sccc1C1CC1	39.7
O=c1c(NCCNCCO)c(N2CCN(c3ccccc3)CC2)c1=O	55.5
Cc1ccc2c(c1)CCC2NC(=O)N1CCC(C(N)=O)CC1 (configuration not stated)	10.1
Cn1nnc2c1CCN(CC1CC1)C2COCC1CC1 (configuration not stated)	38.5
CC(C)=CCC/C(C)=C/CN1CCN(C)C2(CCNC(=O)CC2)C1 (configuration not stated)	67.5
COc1c(CNCc2ccnc(N3CCOCC3)c2)c(C)nn1C	19.4
Cc1cc(C(=O)NCc2ccccc2CN(C)Cc2ccco2)on1	77.2
O=C1CC2(CCN(CC3CCOC3)CC2)CN1Cc1cc(F)cc(F)c1 (configuration not stated)	46.8
Cc1ccccc1-n1ncc2c(=O)n(CCN3CCCC3)cnc21	-16.3
CC(=O)N1CCN([C@@H]2CCC[C@@H](NC(=O)c3cccnc3)[C@H]2O)CC1	8.53
CCS(=O)(=O)N1CCc2ccc(NC(=O)Nc3ccc(F)cc3F)cc21	72.6
Cc1noc(C)c1CNC(=O)Nc1ccc(N2CCSCC2)cc1	7.93

SMILES	INHIBITION [%]
O=C1COC2(CCN(CC3CCOCC3)CC2)CN1Cc1ccccn1	27.4
Cc1ccnc(N2C[C@H]3CC[C@@H](C2)N(CC2CCC2)C3=O)n1	-4.35
Cc1cccc(CNC(=O)NCC2CCN(Cc3ncc[nH]3)C2)c1 (configuration not stated)	4.68
Cc1nc(C(C)C)sc1C(=O)N1CCC(C(N)=O)CC1	-49.2
CCCN1C(=O)CC(N2CCN(c3ccc(F)cc3)CC2)C1=O (configuration not stated)	-34.7
O=S(=O)(c1ccccc1)N1CCC2(CCCN2CC2CCCC2)C1 (configuration not stated)	71.1
CCOc1ccccc1CNC(=O)NCC(c1cnn(C)c1)N(C)C (configuration not stated)	62.8
COc1ccccc1CC(C)CC(=O)N(C)Cc1cc(C)on1 (configuration not stated)	14.7
COc1cccc2c1OCC(Cc1cc(C(N)=O)ccn1)C2 (configuration not stated)	38
CCN(CCO)C(=O)c1cc(Cn2c(C)nc3ccccc32)[nH]n1	24.9
Cc1nc(C)n(CC2CN(Cc3noc(C4CC4)n3)CCO2)n1 (configuration not stated)	16.8
CNC(=O)C1Cc2ccccc2CN1C(=O)CC(C)C (configuration not stated)	-47
Cc1nn(C)c(C)c1C1CCCN1C(=O)CCCc1ccccn1 (configuration not stated)	23.4
CCc1nnc(C(C)N2CCC(NC(=O)C3CCCCC3)CC2)o1 (configuration not stated)	11.3
Cc1noc(C)c1CN(C)CCc1nc(-c2cccc(Cl)c2)no1	88.1
CC(=O)Nc1nc(-c2ccc(C)c(C)c2)c[nH]1	7.22
N#Cc1cccc(NC(=O)N2CCC3(CCC(=O)N(C4CC4)C3)CC2)c1	19.5
Nc1cc(C(=O)N2CCC3(CC2)Nc2ccccc2NC3=O)ccn1	-31.5
Cc1cc(S(=O)(=O)N(C)CC(N)=O)ccc1Br	34.6
Cc1cc(-c2cnc(N3CCOCC3)nc2-c2cccnc2C)on1	-2.11
CO[C@@H]1CC[C@H]2[C@H]1OCCN2C(=O)COc1ccc(C)cc1	47.5
COCC(=O)Nc1nccn1Cc1ccc(Br)cc1	84.2
Cc1cc(Cc2ccc(S(=O)(=O)N3CCOCC3)cc2)c(=O)[nH]n1	19.8
CCc1n[nH]c(=O)c(C(=O)N2CCOC3(CCCC3)C2)c1CC	48.2
COc1ccc(CN2C[C@@H]3CN(Cc4cccnc4)CCO[C@@H]3C2)cc1	64.5
CCC(=O)N1CCC2(C=C(C(=O)N3CCCC3)c3ccccc32)CC1	34.9

SMILES	INHIBITION [%]
O=C(O)CNc1cc(-c2cc(C3CC3)ncn2)c2cc[nH]c2n1	19.5
c1ccc(CN2CCCC(CNc3ncnc4c3CCNCC4)C2)cc1 (configuration not stated)	45
CC(C)CN1C(=O)CO[C@@H]2CN(C(=O)N(C)C)C[C@H]21	29
CN(Cc1ccc(N(C)C)cc1)C(=O)CSc1ccc(Br)cc1	79.1
CN(C)C(=O)CN1CCC2(CCN(S(=O)(=O)C3CC3)CC2)C1=O	32.1
Cc1occc1C(=O)N1CCO[C@H]2[C@H](OCc3ccccn3)CC[C@@H]21	30.3
O=C(c1cnc(Nc2ccccc2)nc1)N1CCC2(CCNCC2)CC1	30.4
COc1ccc(CN(Cc2ccco2)Cc2[nH]cnc2C)c(OC)c1	20.6
Cn1ccnc1CN1CCCN(Cc2noc(C3CC3)n2)CC1	11.2
NC1(c2nc(-c3ccccc3)cc(=O)[nH]2)CCCCC1	-10.1
Cc1cc(C(=O)N2CCCC2CN2CCCC2)no1 (configuration not stated)	61.1
Cc1cccc(C)c1OCC(O)CNCc1c(C)nn(C)c1N(C)C (configuration not stated)	19.4
CN1CCCCC1(C)C(=O)N1CCC(c2ccccn2)CC1 (configuration not stated)	19.825
C[C@@H]1CN(CC(C)(C)N2CCOCC2)C[C@@]1(O)C1CC1	54.5
Cc1nc[nH]c1CN(Cc1ccccc1)C1CC(C)(C)NC(C)(C)C1	6.785
CC(C)Nc1cc(N2CCN(Cc3ccccc3)C(CCO)C2)ncn1 (configuration not stated)	9.06
O=C(Nc1cnccn1)[C@@H]1CC[C@@H]2[C@@H](CCN2Cc2nccs2)O1	43.4
Cc1ccc(S(=O)(=O)NCC(C)(C)N)c(F)c1	8.51
Cn1cccc1C(=O)NCc1cn2c(n1)CN(Cc1cccnc1)CC2	15.8
O=C(NC1CC1)[C@H]1C[C@H]2OCC[C@H]2N(Cc2cccc3ccccc23)C1	11.4
COC(=O)[C@H](CC(C)C)NC(=O)c1snnc1-c1ccc(OC)cc1	24.1
CCOc1cccc(C2CC(=O)NCc3nc(N4CCCC4)sc32)c1 (configuration not stated)	56.5
Cn1ccnc1CN1CCCN(C(=O)COCC2CC2)CC1	13.3
CC1CCc2n[nH]c(C(=O)NCCCc3ccco3)c2C1 (configuration not stated)	6.32
Cc1ccc(-c2cc(CNC(=O)NC3CCCCNC3=O)on2)cc1 (configuration not stated)	-22.1
COCC[C@]1(O)CCN(C2CCN(C(=O)C3CCC3)CC2)C[C@H]1C	36.4

SMILES	INHIBITION [%]
CC(C)CN1C(=O)CC[C@H]2CN(C(=O)Cn3ccccc3=O)CC[C@H]21	45.8
CCN1CCN(c2ncc(-c3cc(C)no3)c(-c3ccc(C)s3)n2)CC1	57.4
Cc1ccc(CN2CC[C@H](c3nc4cccc(C(N)=O)c4[nH]3)C2)cc1	59.2
COc1ccc(CN(C)[C@@H]2CN(C(=O)c3cccs3)C[C@H]2O)cc1	24.5
OC(CNc1ncnc2c1CCNCC2)C(F)(F)F (configuration not stated)	13.6
Cc1ncoc1C(=O)N1CCOC(CC2CCCCC2)C1 (configuration not stated)	24.7
Cc1nn(C)cc1-c1ccnc(N(C)Cc2noc(C(C)C)n2)n1	-147
Cc1nc(C)n(CC2CN(CCCOc3ccccc3C)CCO2)n1 (configuration not stated)	24.4
CN1CCc2cc(C(CNS(=O)(=O)c3cccs3)N3CCCC3)ccc21 (configuration not stated)	20.5
CN(C)c1ccc(C(=O)N2CCCC2c2noc(C3CC3)n2)nn1 (configuration not stated)	3.263
Cc1nn(CC(=O)N2CCN(Cc3cnn(C)c3C)CC2)cc1Br	-5.92
O=c1c(NCCc2ccc(O)cc2)c(NCc2ccco2)c1=O	45.7
CCc1nn(C)c(Cl)c1CN1CCC2(C1)CN(C)C(=O)O2 (configuration not stated)	-73.7
Cn1ccnc1CN1CCc2c(COCC3CC3)nn(C)c2C1	38.5
c1sc(C2CCCCC2)nc1CN1CCn2c(nnc2C2CC2)C1	38.8
O=C1CC[C@H]2[C@H](CCN2S(=O)(=O)C2CC2)N1CCN1CCCC1	85.6
N#Cc1ccc(OCCNCCn2cccn2)cc1	27.6
Cc1cccc(CN2CCC3(CCN(c4ncccn4)C3)C2=O)c1 (configuration not stated)	-23.3
O=C(CN1CCOC(Cn2cncn2)C1)NCc1cccs1 (configuration not stated)	34.05
CC(C)c1nc(C2CCCN2CCNS(C)(=O)=O)no1 (configuration not stated)	23.8
O=C(c1ccco1)N1CC[C@@H]2O[C@H](COCC3CCOCC3)CC[C@@H]21	-4.99
Nc1nc(CNc2ncnc3c2CCN(Cc2ccoc2)CC3)cs1	51.8
COCC(=O)Nc1cc(S(=O)(=O)C(F)(F)F)ccc1OC	33.7
Cc1cc(C(=O)Nc2ccn(CCCN3CCCC3)n2)no1	38.4
